Data reported in PubChem BioAssay (NCATS).
Records with an inconclusive call do not appear. The source made the active and inactive calls. Calls come from the whole dose curve; as a rule, active = well fitted inhibition curve with a large enough effect; inconclusive = small, poorly fitted or top-dose-only effect; inactive = flat fitted curve, though single readings scatter.

System: Zika virus NS2B-NS3 protease (unlinked complex)
Assay: Confirmatory screen GU AMC qHTS for Zika virus inhibitors (AID 1347153); note: nearly all actives have a fitted effect of over 70% in size;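 for activity, negative = inhibition: percent inhibition with 0% = no inhibitor control and 100% = no enzyme control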
Details: Recombinant NS2B-NS3 protease, AMC substrate fluorescence; series mostly up to 57.1 µM; activity, negative = inhibition: at the top concentration
Excerpt: Assay Submitters (PI): Avindra Nath, Ph.D., National Institute of Neurological Disorders and Stroke (NINDS), Bethesda, MD Radhakrishnan Padmanabhan, Ph.D., Georgetown University (GU), Washington D.C. Zika Virus causes congenital defects, including microcephaly and is associated with Guillain-Barre syndrome, eningoencephalitis and myelitis in infected adult. […] Using a target-based approach, we hope to establish a screening paradigm to uncover novel, cell-active NS2B-NS3 protease (Zika Virus) specific inhibitors from NCATS' collection of small molecules using qHTS. […] Active compounds in the primary screen are re-acquired and re-screened to confirm NS2B-NS3 protease inhibition. Early Translation Branch (ETB) National Center for Advancing Translational Sciences (NCATS), Rockville, MD National Institute of Health (NIH), Bethesda, Maryland
Materials: Padmanabhan lab provided the NS2B hydrophilic domain and NS3 protease domain in a noncovalent complex used for the unlinked assay. Control compound aprotinin is obtained from Thermo Scientific (#78432; Waltham, Massachusetts). NS2B-NS3 AMC substrate (Bz-Nle-Lys-Arg-Arg-AMC; Nle-KRR-AMC) purchased from Bachem (#I-1995; Torrance, CA). Ac-VKTGKR-AMC purchased from Genscript or Bachem, Ac-FAAGKR-AMC purchased from Genscript, Ac-GLVKRR-AMC purchased from Genscript, Ac-LKKR-AMC purchased from Genscript. GU AMC unlinked NS2B-NS3 protease qHTS protocol: Briefly, 3 microL of Zika virus unlinked NS2B-NS3 protease (25 nM for linked final concentration), in assay buffer (10 mM Tris-HCl pH 8.0 with 0.01% Tween 20) was dispensed into a 1,536-well solid-bottom black plate (Greiner Bio One, Monroe, NC). Twenty-three nL of compounds (final concentration range 7.28 nM to 114 microM) or control Aprotinin (final concentration range 3.47 nM to 114 microM) were transferred via Wako Pin-tool (Wako Automation, Richmond, VA). Samples were incubated (room temperature, protected from light) for 15 minutes followed by a 1 microL AMC substrate addition of (final concentration of 10 microM; Km = 18.3 µM). Plates were then read immediately on a ViewLux High-throughput CCD imager (PerkinElmer, Waltham, MA) equipped with standard UV fluorescence optics (340(30) nm excitation, 450(20) nm emission) then incubated (room temperature, protected from light) for 15 minutes (~20% conversion). The change in fluorescence intensity over the 15-minute reaction period was normalized against no-inhibitor and no-enzyme controls and the resulting percent inhibition data were fitted to a 4-parameter Hill equation. Aprotinin was used as the intraplate control.
Potency is the fitted concentration of half-maximal effect.

Row | Compound | activity, negative = inhibition | Potency
1 | COc1cc(Cl)cn2c(-c3cccc(NC4CNC4)n3)cnc12 | -24% (inactive) | 
2 | O=C(Nc1cccc2c(=O)cc(-c3nn[nH]n3)oc12)c1ccc(OCCCCc2ccccc2)cc1 |  | 6.81 µM (active)
3 | C[C@H]1COC2=C1C(=O)C(=O)c1c2ccc2c1CCCC2(C)C |  | 21.5 µM (active)
4 | COc1cc(Nc2nc3ccccc3nc2NS(=O)(=O)c2ccc(NC(=O)c3ccc(C)c(OC)c3)cc2)cc(OC)c1 |  | 5.55 µM (active)
5 | CC(C)c1onc(-c2c(Cl)cccc2Cl)c1COc1ccc(C=Cc2cccc(C(=O)O)c2)c(Cl)c1 |  | 24.1 µM (active)
6 | CCCCOCCOc1nc(-c2ccc(C(=O)O)c(F)c2)sc1C |  | 12.1 µM (active)
7 | CCOC(=O)[C@H](CCc1ccccc1)N[C@@H](C)C(=O)N1CCCC1C(=O)O (stereo partly specified) | 7.54% (inactive) | 
8 | N#CC1(c2cccc(C(=O)Nc3cc(Oc4ccc5nc(NC(=O)C6CC6)sc5n4)ccc3F)c2Cl)CC1 | 9.1% (inactive) | 
9 | N#CC(c1ccc(Cl)cc1)c1c(Cl)cc(-n2ncc(=O)[nH]c2=O)cc1Cl (stereo unspecified) |  | 21.5 µM (active)
10 | COc1ccc(-c2ccc3ncc4c(c3c2)n(-c2ccc(N3CCNCC3)c(C(F)(F)F)c2)c(=O)n4C)cn1 | -4.48% [at 5.51 µM] (inactive) | 
11 | O=C(O)Cc1cccc(OCCCN(Cc2cccc(C(F)(F)F)c2Cl)CC(c2ccccc2)c2ccccc2)c1 |  | 17.1 µM (active)
12 | O=C(Nc1ccccc1)Nc1ccc(-c2ccc(C(=O)[C@H]3CCC[C@H]3C(=O)O)cc2)cc1 |  | 24.1 µM (active)
13 | O=C1Nc2ccc(I)cc2C1=Cc1cc(Br)c(O)c(Br)c1 | -6.68% (inactive) | 
14 | Fc1ccc(C(c2ccc(F)cc2)N2CCN(CC=Cc3ccccc3)CC2)cc1 | -2.38% (inactive) | 
15 | CC[C@H](C)n1cc(C)c2c(C(=O)NCc3c(C)cc(C)[nH]c3=O)cc(-c3ccc(N4CCNCC4)nc3)cc21 |  | 27.1 µM (active)
16 | CCCCC[C@H](O)C=C[C@H]1[C@H](O)CC(=O)[C@H]1CCCCCCC(=O)O | -1.2% (inactive) | 
